Source: PubChem BioAssay
LASV entry inh: qHTS for Inhibitors of binding or entry into cells for Lassa Virus | 300,000 tested, 1.2% active | Potency, µM (doses to about 37.9 µM), without a hit: at the highest dose activity change, negative = inhibition, actives largely listed as inhibitors | Lassa virus pseudotype entry inhibition, cell reporter; calls by dose curve; tested in HEK293 cells; also: potency is read from the fitted curve at half-maximal effect; % is scaled to controls: 0 for no effect and ±100 for the full control effect; nearly all actives have a fitted effect of over 50% in size
Shiga toxin inh: A qHTS for Small Molecule Inhibitors of Shiga Toxin. inhibition, % at 38.7 µM. AID 2315, 2010. 290,000 tested, 9.2% active. Vero cells, Shiga toxin protein synthesis inhibition reporter; in the data active = inhibition mostly above about 28%, no sharp cut-off; inactive = mostly below about 43%; also: 0% is about no effect
Pf growth 96h: Primary qHTS for delayed death inhibitors of the malarial parasite plastid, 96 hour incubation; P. falciparum luciferase reporter growth, 96 h; Potency, µM (top dose mostly 28.7 µM), without a hit: at the top dose activity change, negative = inhibition, actives largely listed as inhibitors; 320,000 tested, 6.9% active; also: potency is read from the fitted curve at half-maximal effect; % is scaled to controls: 0 for no effect and ±100 for the full control effect
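Two-generation exposure (96 h) targets delayed-death phenotype. Reporter parasites carrying integrated firefly luciferase, in red cells at 2% hematocrit and 0.05% parasitemia final, kept at 37 C, 5% CO2; luminescence loss indicates inhibition.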
Pf growth 48h: Primary qHTS for delayed death inhibitors of the malarial parasite plastid, 48 hour incubation | AID 504832, 2011 | P. falciparum luciferase growth in erythrocytes, 48 h | Potency, µM (top dose mostly 28.7 µM), inactives show at the top dose activity change, negative = inhibition, usual class: inhibitors | 310,000 tested, 5.9% active; also: potency is read from the fitted curve at half-maximal effect; % is scaled to controls: 0 for no effect and ±100 for the full control effect
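Cell-based growth assay: transgenic P. falciparum expressing firefly luciferase, cultured in red cells within RPMI 1640 containing 0.5% w/v Albumax, 24 mM bicarbonate and gentamycin. A drop in luciferase activity indicates inhibition.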
CHX counter: Cycloheximide Counterscreen for Small Molecule Inhibitors of Shiga Toxin; cell reporter, cycloheximide protein synthesis inhibition counterscreen; 300,000 tested, 12% active; AID 2314, 2010; max response, %; in the data active = max response mostly above about 13%, no sharp cut-off; inactive = mostly below about 14%; also: read at 38.3 µM for the half of the compounds with a filed dose; 0% is about no effect
MARV entry inh: qHTS for inhibitors of binding or entry into cells for Marburg Virus; 300,000 tested, 1.8% active; Marburg virus pseudotyped entry inhibition, cell reporter; Potency, µM (highest dose often 37.8 µM), for the others: at the highest dose activity change, negative = inhibition, most hits filed as inhibitors; AID 540276, 2011; calls by dose curve; tested in HEK293 cells; also: potency is read from the fitted curve at half-maximal effect; % is scaled to controls: 0 for no effect and ±100 for the full control effect
The depositor's hits bear a star; u = inconclusive; x = no result given; + = active, no number; ! = a repeat was not active; [ ] = remark or other dose. Most compounds without a hit are left out; they make up all but 19% or so of the library. Unless noted, calls follow the shape of the dose curve; as a rule, active = well fitted inhibition curve with a large enough effect; inconclusive = small, poorly fitted or top-dose-only effect, or another doubt; inactive = no such curve, though single readings can be large or run the other way.

SMILES	LASV entry inh	Shiga toxin inh	Pf growth 96h	Pf growth 48h	CHX counter	MARV entry inh
COc1ccc(-c2nc3ccc(C)cn3c2NCc2ccccc2)cc1SC1CCCCC1	x	x	6.57µM*	10.4µM*	x	x
Cc1cc(C)cc(OCCCn2ccnc2)c1	x	-12.4	4.65µM*	-10.2%	-3.7	x
CCOC(=O)N1CCC(N2Cc3cccc(C(=O)Nc4ccc(CC)cc4)c3C2=O)CC1	-15.9%	17.6	47.0%	x	-1.7	u
COC(=O)[C@@H](NC(=O)CCc1nnc(-c2ccsc2)o1)C(C)C	12.1%[46.1 µM]	30.5	-13.3%	13.9%	49.9*	3.9%[46.1 µM]
O=C(CC12CC3CC(CC(C3)C1)C2)NCc1ccncc1	-30.3%[14.3 µM]	-2.9	-7.2%	x	-1.9	5.2%
C[C@@H]1CCC2[C@@H](C)[C@@H](O)O[C@@H]3O[C@@]4(C)CC[C@@H]1[C@@]23OO4 (stereo not given in full)	x	x	0.0004µM*	0.0005µM*	x	x
COC(=O)c1ccc(CSc2nc3ccccc3c(=O)n2-c2ccc(OC)c(OC)c2)o1	u	-17.6	x	8.28µM*	-3.2	-5.1%
O=C1c2oc3ccc(Cl)cc3c(=O)c2C(c2cccc(Br)c2)N1CCO (stereo not given)	1.2%	8.4	0.7%[5.75 µM]	11.7µM*	-3.3	-13.4%
C=CCNC(=S)N1CC2(C)CN(C(=S)NCC=C)CC(C)(C1)C2=O	x	-9.2	-2.5%	2.2%	-2.5	x
C=CCn1c(Cc2ccc(OC)cc2)nnc1SCC(=O)c1cccc([N+](=O)[O-])c1	6.2%	19.2	30.5%	u	-1.0	-12.5%
CCN(CC)CCN1C(=O)C(O)=C(C(=O)c2cccs2)C1c1ccc(C)o1 (stereo not given)	3.9%	27.0*	u	47.1%	21.9*	-3.3%
O=C(N/C(=C/c1ccc(Br)cc1)c1nc2ccccc2[nH]1)c1ccco1	0.5%	50.8*	-3.5%	-4.3%	14.7*	0.5%
COC(=O)C(NC(=O)c1ccccc1C)(Nc1ncc(S(=O)(=O)c2ccc([N+](=O)[O-])cc2)s1)C(F)(F)F (stereo not given)	u	4.8	4.15µM*	11.7µM*	-2.0	u
CCN(CC)c1ccc(/C=N/c2sc3c(c2C#N)C2CCN3CC2)c(O)c1	-26.1%	2.2	-5.9%	-12.3%	7.2	13.7%
CC(C)(C)c1cccc(P(=O)(c2ccccc2)c2ccccc2)c1O	19.3%	-4.6	14.4%	u	-2.8	3.4%[46.1 µM]
COCc1cc(Sc2ccc(Cl)cc2)nc(C)n1	11.2%[46.1 µM]	-6.2	-10.9%	1.3%	-1.6	-0.1%[46.1 µM]
Cc1c2c(nc3c(C)cccc13)OC(C)C2 (stereo not given)	4.2%	41.4	38.5%	-17.6%	10.6	6.3%
CCOc1ccccc1OCC(=O)OCc1csc(CC(=O)Nc2ccccc2C)n1	-0.6%	x	13.2%	-7.1%	x	-6.1%
CC(C)(C)n1ncc2c(=O)n(CC(=O)NCc3ccc(F)cc3)cnc21	u	54.5*	13.1µM*	281.0%	27.0*	u
CC(C)/C=N/Nc1nc2c(c(=O)n(C)c(=O)n2C)n1C	3.7%	-6.4	23.9%	4.5%	13.4	0.6%
CN(Cc1nc2ccccc2n1C)C(=O)c1cccs1	-1.1%	15.1	u	17.5%	-1.9	3.8%
CCc1ccc(NS(=O)(=O)c2c(C)nc3sc(CC)nn3c2=O)cc1	-0.5%[46.1 µM]	-2.4	-18.8%	u	-3.4	u
Oc1ccccc1-c1nnc(-c2ccc(C(F)(F)F)cc2)o1	u	20.2	10.8%	49.9%	34.8*	16.8%
NC(=O)c1nsc(C(=O)N(c2ccccc2)C(C(=O)NCC2CCCO2)c2ccc(F)cc2)c1N (stereo not given)	-28.4%[46.1 µM]	-14.8	-2.9%	-16.1%	-6.8	u
O=C(c1cc2cc(Cl)ccc2[nH]1)N1CCN(Cc2ccc3c(c2)OCO3)CC1	x	8.1	u	u	13.3*	x
SMILES	LASV entry inh	Shiga toxin inh	Pf growth 96h	Pf growth 48h	CHX counter	MARV entry inh
COc1ccc(-c2csc(Nc3ccc(C)cn3)n2)cc1OC	x	75.4*	158.7%	11.2%	34.0*	x
COc1cccc(-c2nnc(NC(C)=O)o2)c1	x	9.7	-1.5%	-0.7%	-0.6	x
COc1ccc(NN=Nc2nc3c([nH]2)c(=O)n(C)c(=O)n3C)cc1	2.4%[46.1 µM]	83.9*	67.2%	41.8%	40.3*	25.4%[46.1 µM]
CC1=CN2C(=N)/C(=C/c3ccc(C)o3)C(=O)N=C2S1	1.26µM*	53.3*	26.9%	80.5%	24.1*	9.5%
CCOc1ccc(C(=O)N(CC)CC(=O)Nc2ccc3c(c2)OCCO3)cc1	x	x	188.6%	250.2%	x	x
N#C/C(=C\c1cccs1)C(=O)NCC1CCCO1 (stereo not given)	u	80.3*	5.7%	58.1%	25.0*	9.6%[46.1 µM]
CCc1ccc(CNC(=O)c2ccc(-c3nc(CS(=O)(=O)c4ccccc4)c(C)o3)cc2)cc1	0.9%[46.1 µM]	x	x	x	x	x
CN1CCN(C(=O)c2cc3cc(Cl)ccc3[nH]2)CC1	x	27.7	10.4µM*	-10.6%	12.4*!	x
O=C(O)CCCC(=O)Nc1ccc(N=Nc2ccccc2)cc1	x	22.6	27.2%	35.9%	18.7	x
Cc1cccc(NC(=O)Cc2ccc(-c3ccccc3)cc2)n1	-0.1%[46.1 µM]	13.8	65.6%	7.5%	5.4	-4.4%[46.1 µM]
COCCN1C(=O)c2oc3ccccc3c(=O)c2C1c1ccc(O)c(OC)c1 (stereo not given)	7.3%	-7.5	-13.4%	11.2%	-1.6	9.9%
Cc1ccc(NC(=O)c2c(C)oc3ccc(O)c(CN4CCOCC4)c23)c(C)c1	-13.5%[46.1 µM]	x	x	x	x	8.1%[46.1 µM]
Cc1ccc(NC(=O)/C(C#N)=C/c2cc(C)n(-c3ccc(N4CCOCC4)c([N+](=O)[O-])c3)c2C)c(C)c1	u	-10.5	11.7µM*	u	-1.5	u
CN1CCc2c(sc(/N=C/c3c[nH]c4ccccc34)c2C(N)=O)C1	x	16.3	3.7µM*	4.15µM*	12.0	x
COc1cc(NC(=O)CN2CCC(C)CC2)c(C)cc1[N+](=O)[O-]	2.2%	+	9.6%	-13.0%	9.1	u
Cc1cc(NC(=O)C(C)SCC(=O)Nc2cc(C(F)(F)F)ccc2N2CCCCC2)no1 (stereo not given)	-27.2%	x	11.7µM*	u	x	u
O=C(CN1CCCCCC1)N/N=C/c1cccc(Cl)c1	0.5%	-3.3	6.2%	11.0%	27.2	u
CN1CCN(C(=O)C2CCN(c3ncc(C(F)(F)F)cc3Cl)CC2)CC1	u	-14.9	-4.4%	-12.4%	-4.7	11.3%[46.1 µM]
c1ccc(-c2nnc(CSc3ccc4c(c3)OCCO4)o2)cc1	-11.3%[46.1 µM]	28.5*	14.4%	-9.8%	18.9*	u
CC(=O)N1CCN(S(=O)(=O)c2cccc(C(=O)NCCC3=CCCCC3)c2)CC1	u	x	8.28µM*	12.1%	x	20.1%
CC(C)CCn1c(N)c(C(=O)NCc2cccs2)c2nc3ccccc3nc21	-22.1%	3.1	u	0.828µM*	5.1	u
COc1cc(C(=O)NNC(=S)NCc2ccco2)cc(OC)c1OC	x	-1.8	92.3%[5.75 µM]	-14.4%[5.75 µM]	-1.1	x
CCOc1ccccc1NC(=O)C(OC(=O)c1ccccc1O)c1ccccc1 (stereo not given)	-16.4%	-0.5	u	-27.9%	-1.0	u
COCCN(C(=S)Nc1ccc(C)cc1C)C(C)c1cccs1 (stereo not given)	x	9.1	35.3%	u	9.3	x
Cc1ccc2c(c1)[C@@H]1CN(C)CC[C@@H]1N2C(=O)Nc1cccc(C(F)(F)F)c1	-6.5%	-17.4	0.828µM*	x	-7.5	u
CCOC(=O)/C(C#N)=C/c1ccc(SC)cc1	4.3%	34.4	u	18.0%	26.6	u
COc1cccc(O)c1CN1CCCC(C(=O)c2cccc(C(F)(F)F)c2)C1 (stereo not given)	-0.9%[46.1 µM]	-3.3	u	2.94µM*	7.5	u
O=C(NCCN1CCCC1)c1cc(-c2ccncc2)nc2ccc(S(=O)(=O)N3CCOCC3)cc12	2.5%	3.8	u	11.7µM*	-2.7	-14.9%
